Test results as given in PubChem BioAssay AID687001 (Broad Institute, 2013).
Measured potencies and affinities stand elsewhere. Active and inactive are the calls of the source.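 How the source made its calls: active means signal-lowering compounds whose fitted half-maximal concentration is at or below twice the top tested dose in every run; inconclusive means runs disagree, flat 30 to 70% inhibition, or poor curve fit; inactive means the rest.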

Biological target: Protein S100-A4 (Homo sapiens) (UniProt P26447)
Assay: S100A4-myosin IIA binding inhibitor potency, dose response, biochemical, fluorescence polarization, cherry-picked hits (AID 687001)

Chain of Protein S100-A4 (Homo sapiens) (P26447 whole entry, looked up): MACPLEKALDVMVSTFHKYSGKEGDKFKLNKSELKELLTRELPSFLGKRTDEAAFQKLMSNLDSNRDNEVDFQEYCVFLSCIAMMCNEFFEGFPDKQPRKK

COc1ccc(C(=O)OCc2nnc(-c3ccccc3)o2)cc1S(=O)(=O)N1CCOCC1
outcome: inactive

CC1Cc2ccccc2N1NC(=O)c1ccc(Cl)c(S(N)(=O)=O)c1 (stereo not given)
outcome: inactive

C[C@H](NC(=O)C[C@H]1C[C@@H]2c3cc(NC(=O)CN(C)C)ccc3O[C@@H]2[C@H](CO)O1)c1ccccc1
outcome: inactive

Cc1ccc(CN2C(=O)CSCC2(C)C(=O)Nc2c(C)cccc2C)cc1 (stereo not given)
outcome: inactive

COc1cc(O)c(C(=O)O)c(CCc2ccccc2)c1
outcome: inactive

Cn1c(CC(=O)NNC(=O)c2ccc(F)cc2F)nc2ccccc21
outcome: inactive

CCCn1cnc2c(oc3ccccc32)c1=O
outcome: inactive

CCn1c(SCC(=O)O)nnc1-c1ccc2[nH]c(C)c(C)c2c1
outcome: inactive

Cc1nn(-c2ccccc2)c(N)c1N=O
outcome: inactive

CCCNC(=O)N1C[C@H](O)COC[C@@H]2O[C@H](CC(=O)N[C@H]3CCN(Cc4ccccc4)C3)CC[C@H]21
outcome: inactive

Cc1ccc(S(=O)(=O)Nc2ccc3c(c2)nc(CCN2CCN(c4ccccn4)CC2)n3C)cc1
outcome: inactive

CC1CCCCC1NC(=O)CSc1nnc(-c2ccco2)n1N (stereo not given)
outcome: inactive

COC(=O)C[C@H]1CC[C@@H](NC(=O)Nc2cccc(OC)c2)[C@@H](CO)O1
outcome: inactive

Cc1ccc(S(=O)(=O)NCc2ccccc2)cc1C(=O)NCC1CCCO1 (stereo not given)
outcome: inactive

O=C(Nc1ccccc1F)N1C[C@@H]2[C@H](c3ccccc31)[C@@H](CO)N2C(=O)C1CCCC1
outcome: inactive

COc1cccc(NC(=O)N[C@@H]2C=C[C@@H](CC(=O)N3CCN(C)CC3)O[C@@H]2CO)c1
outcome: inactive

O=C(C[C@@H]1C[C@H]2c3cc(NC(=O)NC4CCCC4)ccc3O[C@H]2[C@H](CO)O1)NCCc1ccccc1
outcome: inactive

COCC(=O)Nc1ccc2c(c1)[C@@H]1C[C@@H](CC(=O)N3CCOCC3)O[C@@H](CO)[C@@H]1O2
outcome: inactive

CCCNC(=O)c1ccc2c(c1)nc(C)n2-c1cccc(C)c1
outcome: inactive

O=C(C[C@@H]1CC[C@H]2[C@@H](COC[C@@H](O)CN2CC2CCCCC2)O1)NCc1ccc(F)cc1
outcome: inactive

Cc1ccc2c(c1)C(c1ccccc1)N(C(=O)c1ccccc1[N+](=O)[O-])CC(=O)N2 (stereo not given)
outcome: inactive

Cc1cc(NC(=O)CCC(=O)N(Cc2ccco2)C2(C(=O)NC3CCCC3)CCC(C)CC2)no1 (stereo not given)
outcome: inactive

CN(C)S(=O)(=O)c1ccc(Cl)c(C(=O)NNC(=O)Cn2ccc(C(F)(F)F)n2)c1
outcome: inactive

O=C(/C=C/c1cc(Br)ccc1F)OCC(=O)N1CCOCC1
outcome: inactive

CCc1nn2c(=O)cc(COc3ccc(NC(=O)c4ccco4)cc3)nc2s1
outcome: inactive

COc1ccc(C2=NN(CCC(=O)NC3CCC(C)CC3)C(=O)CC2)cc1 (stereo not given)
outcome: inactive

CCCNC(=O)Nc1ccc2c(c1)OC[C@@H](C)N(C(=O)C1CC1)C[C@H](C)[C@@H](OC)CN(C)C2=O
outcome: inactive

Cc1cc(C(=O)Nc2ccncc2)c2ccccc2n1
outcome: inactive

CCOc1ccc(C(=O)NC2CCN(C(=O)Nc3ccc(F)cc3)CC2)cc1
outcome: inactive

C[C@@H]1CN([C@@H](C)CO)C(=O)c2cc(NC(=O)C3CC3)ccc2O[C@@H]1CN(C)Cc1ccc(Cl)c(Cl)c1
outcome: inactive

CCc1ccc(C(=O)NNC(=O)c2c(CC)noc2C)cc1
outcome: inactive

Cc1csc(=O)n1CC(=O)OCc1nnc(-c2ccc(Cl)cc2)o1
outcome: inactive

COc1ccc(N2CC(C(=O)Nc3ccccc3N3CCCC3)CC2=O)c(OC)c1 (stereo not given)
outcome: inactive

CC1CCCCC12NC(=O)N(CC(=O)OCC(=O)Nc1ccc(F)cc1[N+](=O)[O-])C2=O (stereo not given)
outcome: inactive

CC(C)C#Cc1ccc2c(c1)O[C@@H](CN(C)C(=O)NC(C)C)[C@H](C)CN([C@H](C)CO)S2(=O)=O
outcome: inactive

COc1ccc(CN(C)C[C@@H]2Oc3ccc(NC(=O)Cc4ccccc4)cc3CC(=O)N([C@@H](C)CO)C[C@H]2C)cc1
outcome: inactive

CN1CCCCN2[C@@H](CO)[C@@H](c3ccc(C#CC4(O)CCCC4)cc3)[C@@H]2C1
outcome: inactive

CCOc1cc(/C=C2\CCCc3c2nc2ccccc2c3C(=O)O)ccc1OC
outcome: inactive

Cn1cnc(CCNC(=O)C[C@H]2CC[C@H]3[C@@H](COC[C@@H](O)CN3C(=O)C3CC3)O2)c1
outcome: inactive

CCN(CC(=O)Nc1ccccc1C(F)(F)F)C(=O)c1ccc(NC(=O)c2cccs2)cc1
outcome: inactive

C[C@H]1CN([C@@H](C)CO)C(=O)CCCn2nncc2CO[C@H]1CN(C)S(=O)(=O)c1ccc2c(c1)OCCCO2
outcome: inactive

N#C[C@@H]1[C@H](c2ccccc2-c2cccc(F)c2)[C@@H](CO)N1C(=O)C1CC1
outcome: inactive

COc1cccc(CN2CC(C(=O)NCC3CCOCC3)CCC2=O)c1 (stereo not given)
outcome: inactive

O=C(C[C@H]1C=C[C@H](NC(=O)CCN2CCCCC2)[C@H](CO)O1)Nc1nccs1
outcome: inactive

O=C1SCCC1NC(=O)C(c1ccccc1)c1ccccc1 (stereo not given)
outcome: inactive

CCCNC(=O)[C@@H]1[C@@H](CO)[C@@H]2Cn3c(cccc3=O)[C@H]1N2CCC(F)(F)F
outcome: inactive

O=C(C[C@@H]1CC[C@@H]2[C@H](COC[C@@H](O)CN2C(=O)c2ccc3c(c2)OCO3)O1)NCCN1CCCC1
outcome: inactive

CC(=O)Nc1ccc2nsnc2c1
outcome: inactive

CCN(C[C@H]1[C@H](c2ccccc2)[C@H](CO)N1C(C)=O)C(=O)c1ccccn1
outcome: inactive

Cc1nc(Nc2cccc(O)c2)c2oc3ccccc3c2n1
outcome: inactive

CCc1ccc(C(=O)COC(=O)c2ccco2)cc1
outcome: inactive

Cc1noc(C)c1S(=O)(=O)N(C)C[C@H]1OCCCC[C@H](C)Oc2ccc(NS(=O)(=O)c3ccccc3)cc2C(=O)N([C@H](C)CO)C[C@@H]1C
outcome: inactive

COC(=O)C1=C(C)N(C)C(=O)NC1c1cc(Cl)c(O)c(OC)c1 (stereo not given)
outcome: inactive

COCC(=O)N(C)C[C@H]1Oc2cc(C#CCN(C)C)ccc2S(=O)(=O)N([C@@H](C)CO)C[C@H]1C
outcome: inactive

COc1ccc(NC(=O)CN(C)C(=O)c2ccc(N3CCCC3)c([N+](=O)[O-])c2)cc1
outcome: inactive

C[C@H](CO)N1C[C@H](C)[C@H](CN(C)Cc2ccncc2)Oc2c(NC(=O)C3CC3)cccc2C1=O
outcome: inactive

COc1ccccc1Nc1cc(C)nc(Nc2ccccc2OC)n1
outcome: inactive

O=C(Cc1ccc(Br)cc1)N/N=C/c1cccnc1
outcome: inactive

CNC[C@H]1Oc2c(NC(=O)Nc3ccc(C(F)(F)F)cc3)cccc2C(=O)N([C@@H](C)CO)C[C@H]1C
outcome: inactive

Cc1ccc(S(=O)(=O)Nc2ccc(O)c3ccccc23)c(C)c1
outcome: inactive

Cc1noc(C)c1NC(=O)Nc1ccc2c(c1)C(=O)N([C@H](C)CO)C[C@@H](C)[C@@H](CN(C)S(=O)(=O)c1ccc(Cl)cc1)OCCCC[C@H](C)O2
outcome: inactive

CC(C)(C)OC(=O)C[C@H]1C/C=C\C[C@H](CC(=O)N[C@H](CO)Cc2ccccc2)C(=O)N[C@H](Cc2ccccc2)COC1=O
outcome: inactive

Cn1c(-c2ccc(Cl)cc2)cnc1NCc1cc2c(cc1[N+](=O)[O-])OCO2
outcome: inactive

CN(C)C(=O)C[C@@H]1C=C[C@H](NC(=O)Nc2cccc(F)c2)[C@@H](CO)O1
outcome: inactive

CC(NC(=O)Nc1ccc(F)cc1)c1ccc2c(c1)OCO2 (stereo not given)
outcome: inactive

COC(=O)[C@@H]1[C@@H](CO)[C@@H]2Cn3c(ccc(-c4ccccc4)c3=O)[C@@H]2N1C(=O)CC1CC1
outcome: inactive

Cc1ccccc1S(=O)(=O)N(C)C[C@@H]1OCc2cnnn2CCCC(=O)N([C@@H](C)CO)C[C@H]1C
outcome: inactive

CCC(c1nc2ccccc2[nH]1)n1c(-c2cccnc2)nc2ccccc21 (stereo not given)
outcome: inactive

Cn1c(=O)oc2cc(S(=O)(=O)NCc3ccc(Cl)cc3)ccc21
outcome: inactive

C[C@@H]1ON(C)[C@H]2C[C@H]3c4[nH]c5ccccc5c4CCN3C(=O)[C@@H]12
outcome: inactive

O=C(NC1CCCCC1)[C@H]1[C@H](CO)[C@H]2Cn3c(cccc3=O)[C@H]2N1C(=O)CC1CC1
outcome: inactive

CCCCn1c(O)c(/C=C2\C=Nc3ccccc32)c(=O)[nH]c1=O
outcome: inactive

Cc1ccc(C(=O)Nc2ccc(N3CCOCC3)cc2)cc1
outcome: inactive

CCCc1cc(=O)[nH]c(SCC(=O)N2CCc3ccccc32)n1
outcome: inactive

CNC[C@@H]1OCCCC[C@@H](C)Oc2ccc(NS(=O)(=O)c3cccs3)cc2C(=O)N([C@H](C)CO)C[C@H]1C
outcome: inactive
